# From PubChem BioAssay AID2314 (National Center for Advancing Translational Sciences (NCATS), 2010)
# In all, about 300,000 compounds went through this assay and about 37,000 (12%) were called active. This is one part of a sample in which actives are shown more often than they occur. No stated cut-off is given here; in the data, active means max response mostly above about 13% (no sharp cut-off); inactive means mostly below about 14%.
# Experiment: Cycloheximide Counterscreen for Small Molecule Inhibitors of Shiga Toxin; further: read at 38.3 µM for the half of the compounds with a filed dose; 0% is about no effect
# Conditions: cell reporter, cycloheximide protein synthesis inhibition counterscreen; stronger effect = higher value
row,SMILES,max response
1,COc1ccc2c(-c3ccccc3)cc(SCC(=O)N(C)C3CCS(=O)(=O)C3)nc2c1 (configuration not stated),-1.72% (inactive)
2,Cc1cc(NC(=O)c2cccc(N3C(=O)CCC3=O)c2)no1,-2.26% (inactive)
3,COc1ccc(-c2[nH]ncc2CN(C)Cc2c(C)n[nH]c2C)c(OC)c1,-6.81% (inactive)
4,Cc1cccc(-n2cnc(C(=O)Nc3cccnc3)c2)n1,25.5% (active)
5,COc1ccc(OCC(=O)NNC(=O)c2ccc(-c3ccccc3)cc2)cc1,-2.64% (inactive)
6,COCc1c(C(=O)N/N=C/C2CC=CCC2)nnn1-c1nonc1N (configuration not stated),1.58% (inactive)
7,COc1ccc(C2Nc3ccccc3C(=O)N2c2ccc(Cl)cc2)cc1Cn1cc([N+](=O)[O-])cn1 (configuration not stated),46.2% (active)
8,O=C1CCC(=O)N(c2ccccc2)N1,4.98% (inactive)
9,Cc1ccc(N2C(=O)CN=C2Nc2nc(C)cc(C)n2)cc1,-2.81% (inactive)
10,COc1cccc(N(C(=O)CNC(=O)c2ccco2)C(C(=O)NC2CCCCC2)c2cccnc2)c1 (configuration not stated),-2.98% (inactive)
11,C/C(=N\Nc1nncc2ccccc12)c1ccc(Cl)c([N+](=O)[O-])c1,17.3% (active)
12,COc1ccc(N2CCN(C(=O)c3ccccc3NC(=O)C3=C(C)OCCS3)CC2)cc1,-5.37% (inactive)
13,O=C1CCC(=O)N1c1ccc(NCCc2ccccc2F)c([N+](=O)[O-])c1,21.6% (active)
14,CCN1CCN(C(=O)CN(C)S(=O)(=O)c2ccc(OC)cc2)CC1,4.5% (inactive)
15,O=C(N/N=C/c1cccnc1)c1ccc(NC(=O)c2ccc(F)cc2)cc1,-1.26% (inactive)
16,CCCCC1S/C(=N/N=C/c2cccs2)NC1=O (configuration not stated),-2.78% (inactive)
17,O=C(COC(=O)c1cccs1)NCc1cccs1,16.3% (active)
18,CC(=O)Nc1ccc(NC(=O)CSc2nnnn2-c2ccccc2F)cc1,9.54% (inactive)
19,Cc1n[nH]c(=S)n1/N=C/c1ccc(Br)o1,-1.34% (inactive)
20,c1ccc2sc(NN=C3CCCC3)nc2c1,38.7% (active)
21,Clc1nc(NC2CCCC2)nc(N2CCOCC2)n1,-1.13% (inactive)

row,SMILES,max response
1,Cc1ccc(OCc2nc3ccccc3n2C)cc1,26.1% (active)
2,O=C(Nc1cccc(-c2nc3ccccc3[nH]2)c1)c1ccc(C(=O)Nc2cccc(-c3nc4ccccc4[nH]3)c2)cc1,48.3% (active)
3,CC(C)(C)NC(=O)c1cc(NC(=O)c2ccco2)cc(NC(=O)c2ccco2)c1,-2.77% (inactive)
4,O=C(CSc1n[nH]c(-c2cccnc2)n1)Nc1ccc(Cl)cc1,1.65% (inactive)
5,OC(c1ccc(Cl)cc1)C(CN1CCOCC1)c1ccccc1 (configuration not stated),-2.76% (inactive)
6,COc1ccc(S(=O)(=O)NCCc2cc3ccc(C)c(C)c3[nH]c2=O)cc1,-6.24% (inactive)
7,COc1cc(NC(=S)N2CCCC(C)C2)cc(OC)c1OC (configuration not stated),-2.44% (inactive)
8,N#Cc1c(NC(=O)C2CCCO2)sc2c1CCCCC2 (configuration not stated),48.6% (active)
9,Cc1ccc(OCC(=O)Nc2ccc3oc(=O)ccc3c2)cc1C,-4.02% (inactive)
10,Cc1cccc(NC(=O)CN2CCCN(S(=O)(=O)c3ccc(Br)s3)CC2)c1,19.9% (inactive)
11,O=C(O)c1ccc(-n2nc(-c3ccccc3)c3ccccc3c2=O)cc1,15% (inactive)
12,Cc1c(CN2CCCC(C(=O)c3cccc(Cl)c3)C2)c(=O)n(-c2ccccc2)n1C (configuration not stated),-3.35% (inactive)
13,C=CCn1c(SCC(=O)NC)nnc1C12CC3CC(CC(C3)C1)C2,-1.24% (inactive)
14,CC(C)(C)c1cc[n+](-c2[nH]c(=O)sc2/C=N/N=C(\[O-])c2ccccc2)cc1,25.7% (active)
15,N#Cc1cccc(NC(=O)COC(=O)c2ccccc2C(=O)c2ccc(Cl)c([N+](=O)[O-])c2)c1,3.74% (inactive)
16,Brc1c(CSc2nncc3ccccc23)nc2ccccn12,38.5% (active)
17,CC1CCN(C(=O)c2cc3nc(C4CC4)cc(C(F)(F)F)n3n2)CC1,1.99% (inactive)
18,CN(C)C(=O)CCC(=O)N1CCCCC1C(=O)Nc1ccc(Oc2ccccc2F)cc1 (configuration not stated),-1.6% (inactive)
19,Cc1nc(NC(=O)C23CCC(C)(C(=O)O2)C3(C)C)sc1C (configuration not stated),-1.47% (inactive)
20,O=C(NC(=S)N1CCCCC1c1cccnc1)c1ccccc1 (configuration not stated),11.6% (inactive)
21,CCOC(=O)C(C)n1cnc2scc(-c3ccc(C)c(C)c3)c2c1=O (configuration not stated),-0.876% (inactive)

row,SMILES,max response
1,Cc1ccc(-c2c(C)n([O-])c3c([n+]2=O)CCC3)cc1,2.58% (inactive)
2,O=C(NCc1cc(F)cc(C(F)(F)F)c1)C1CCC(=O)N(C2CCCC2)C1 (configuration not stated),25.3% (inactive)
3,COc1ccc(Cl)cc1NC(=O)CCS(=O)(=O)c1ccc(Br)cc1,-3.81% (inactive)
4,Cc1cc(C)cc(NS(=O)(=O)c2ccc(F)cc2)c1,-2.02% (inactive)
5,Cc1cc(C)nc(NS(=O)(=O)c2ccc(N/C=C\C(=O)c3cccs3)cc2)n1,36.2% (active)
6,Cc1noc(C)c1C(=O)Nc1ccccn1,7.73% (inactive)
7,CC(/C=C/c1ccco1)=N/NC(=O)C1COc2ccccc2O1 (configuration not stated),7.66% (inactive)
8,COc1ccc(OCCC(=O)c2ccc(OC)cc2)cc1,4.64% (inactive)
9,CCc1nn(CCCC(=O)NC(C)c2ccccc2)c(=O)c2cc3occc3n12 (configuration not stated),10.1% (inactive)
10,O=C(O)c1c(NC(=O)N2CCCC2)sc2c1CCCC2,25.7% (active)
11,O=c1[nH]c(NCCO)nnc1Cc1ccc(Cl)cc1,-3.78% (inactive)
12,CCCCn1c(N)c(N(CC)C(=O)c2ccccc2C(F)(F)F)c(=O)[nH]c1=O,-3.22% (inactive)
13,COc1ccc(-c2csc(Nc3ccc(O)cc3)n2)cc1,58.3% (active)
14,CC(C)C(NS(=O)(=O)c1cccs1)C(=O)Nc1nc(C(C)(C)C)cs1 (configuration not stated),-2.46% (inactive)
15,Cc1noc(C)c1CSc1nc2cc(S(=O)(=O)N3CCOCC3)ccc2o1,-1.38% (inactive)
16,O=C(Cn1c(=O)sc2ccccc21)Nc1ccc2c(c1)OCCO2,-0.826% (inactive)
17,COc1ccc(C(=O)NNC(=S)NC(=O)c2ccccc2[N+](=O)[O-])cc1,2.1% (inactive)
18,CC(=O)c1ccc(NC(=O)Cn2c(=O)oc3ccccc32)cc1,0.709% (inactive)
19,O=C(COc1ccc(-n2cnnn2)cc1)Nc1ccccc1Cl,9.71% (inactive)
20,N#CC1(NC(=O)COC(=O)CCN=C2NS(=O)(=O)c3ccccc32)CCCCC1,-3.22% (inactive)
